Data from ChEMBL document CHEMBL1157539, “Thousands of chemical starting points for antimalarial lead identification” (Nature, 2010).

Tests used:
Format in all cases: functional
Plasmodium falciparum [1] = experiment: GSK_TCMDC: Inhibition of Plasmodium falciparum 3D7 in whole red blood cells, using parasite LDH activity as an index of growth. Test compounds present at 2uM
Plasmodium falciparum [2] = experiment: GSK_TCMDC: Inhibition of Plasmodium falciparum Dd2 in whole red blood cells, using parasite LDH activity as an index of growth. Test compounds present at 2uM
HepG2 = experiment: GSK_TCMDC: Percent inhibition of human HepG2 cell line. Test compounds present at 10uM.

SMILES	Inhibition (Plasmodium falciparum [1])	Inhibition (Plasmodium falciparum [2])	Inhibition (HepG2)
Cc1nc2ccc(-c3nc4cc(N)ccc4[nH]3)cc2[nH]1	94%	80%	6%
COc1ccc(C(=O)CCC(=O)N(Cc2ccc(-c3ccc(CNCCc4ccc(S(C)(=O)=O)cc4)cn3)cc2)C(C)CN(C)C)cc1F.O=C(O)C(F)(F)F (stereo not drawn)	98%	85%	13%
COc1ccc2c(ccc3c2ncc2c(=O)n(-c4ccccc4)[nH]c23)c1	95%	92%	0%
CN1CCN(CC(=O)Nc2ccc(-c3ccc(-c4nc5ccccc5[nH]4)s3)cc2)CC1	100%	49%	12%
Cc1ccc2nc(N/C(N)=N/C(=O)NC3CCCCC3)nc(C)c2c1	99%	94%	8%
Br.CCCCCCCn1c2c(c(=N)c3c1CCC3)CCCC2	98%	98%	46%
COc1cc(NC(=O)/C=C/c2cc(F)cc(F)c2F)cc(OCCN2CCCCC2)c1.O=C(O)C(=O)O	100%	80%	10%
CCCN(Cc1ccc(OCC)cc1)Cc1cc(=O)c2cc(Cl)ccc2[nH]1	82%	82%	47%
Cc1onc(-c2ccccc2)c1-c1nc(NC2CCCC(C)C2)no1 (stereo not drawn)	100%	46%	22%
CC(NC(=O)c1ccc(O)c(-c2ccc(Cl)c(Cl)c2)c1)C(=O)NCCN1CCCC1 (stereo not drawn)	99%	9%	0%
CCCCN1CCN(CCCNc2c3ccccc3nc3ccccc23)CC1.Cl	100%	70%	26%
COc1cccc2c(C)cc(NCc3ccc(Cl)cc3)nc12	97%	5%	7%
CC1CN(Cc2cccc(-c3ccc(-c4nc5ccccc5[nH]4)cc3)c2)CC(C)O1.O=C(O)C(F)(F)F (stereo not drawn)	90%	88%	37%
CCC[C@@H]([C@@H](CC1CCCCC1)C(=O)N[C@H](C(=O)Nc1ccccn1)[C@H](C)CC)N(O)C=O	96%	87%	24%
O=C(O)C(F)(F)F.O=C1OC(c2ccccc2)(c2ccccn2)CN1C1CCN(Cc2cccn2-c2ccc(Cl)cc2)CC1 (stereo not drawn)	99%	98%	21%
CC(C)Cc1nc2nc(N)nc(N)c2cc1C(C)C	96%	3%	67%

SMILES	Inhibition (Plasmodium falciparum [1])	Inhibition (Plasmodium falciparum [2])	Inhibition (HepG2)
O=[N+]([O-])c1ccccc1C=NN=c1c2c([nH]c3ccccc13)CCCC2	97%	99%	0%
O=C(NCCc1ccc(F)cc1)c1ccc(N2CCN(c3ccncc3)CC2)nc1.O=C(O)C(F)(F)F	88%	3%	1%
O=C(Nc1ccc2c(c1)CCCN2S(=O)(=O)c1cccs1)c1cc([N+](=O)[O-])ccc1Cl	93%	95%	29%
COc1ccc(NC(=O)Nc2ccc(C)c(-c3ccc(C(=O)NCCN4CCCC4)cc3)c2)cc1	95%	1%	18%
O=C(NCc1ccc(F)cc1)c1ccc(N2CCN(c3ccncc3)CC2)cn1.O=C(O)C(F)(F)F	98%	81%	7%
CC(CN(C)C)C(=O)Nc1ccc(-c2ccc(-c3nc4cc(C(F)(F)F)ccc4[nH]3)cc2)cc1 (stereo not drawn)	100%	93%	14%
CCCCc1ccc(C(=O)Nc2ccc3nc(N4CCN(CC)CC4)cc(C)c3c2)cc1	91%	13%	32%
COc1cc(/C=C/C(=O)NC2CCC(N3CCC(c4ccccc4C)CC3)CC2)cc(OC)c1 (stereo not drawn)	89%	11%	51%
Cc1cccc2nc(-c3ccc(-c4cccc(NC(=O)c5cccc(C(N)=O)c5)c4)cc3)[nH]c12	84%	87%	14%
NC1CCN(Cc2ccc(-c3ccc(-c4nc5ccccc5[nH]4)cc3)cc2)C1.O=C(O)C(F)(F)F (stereo not drawn)	100%	100%	34%
CN1CCN(c2cc(NC(=O)c3ccc(-c4ccc(Cl)cc4)cc3)ccc2Cl)CC1	99%	33%	30%
CN1CCCC1CCNc1ncc2c(-c3ccc(NC(=O)Nc4cc(C(F)(F)F)ccc4F)cc3)nn(C)c2n1.O=C(O)C(F)(F)F (stereo not drawn)	96%	72%	74%
Cc1cc(C)cc(OCC(O)CN(Cc2cc(Cl)cc(Cl)c2)C(=O)Nc2ccc(Cl)cc2)c1 (stereo not drawn)	97%	43%	0%
CCc1cn2c3c(cc(C(=O)N[C@@H](Cc4ccccc4)[C@H](O)CNCC(C)C)cc13)N(C)S(=O)(=O)CC2	98%	99%	0%
CCN(CC)CC(O)Cc1c2ccc([N+](=O)[O-])cc2nc2cc(OC)c(OC)cc12 (stereo not drawn)	100%	37%	41%
